Screening results deposited in PubChem by several laboratories.
PrPC surface inh: cell surface PrPC inhibition, primary TR-FRET screen; TR-FRET read-out; inhibition, % at 13.8 µM; 370,000 compounds, 0.43% hits; AID 720596; in the data active = inhibition above about 24%; also: 0% = median of the test wells and 100% = reference compound wells
Mtb hypoxia rep: inhibitors of hypoxia-regulated fluorescent reporter in Mycobacterium tuberculosis. M. tuberculosis hypoxia-regulated fluorescent reporter, fluorescence. fluorescence inhibition, % (no concentration beside the values). 300,000 compounds, 0.1% hits; in the data active = fluorescence inhibition mostly above about 23%, no sharp cut-off; inactive = mostly below about 17%
GDH-TPI counter-1: inhibits GDH-TPI coupling enzymes, artifact for Mtb FBA screen; GDH-TPI coupled enzyme counterscreen, NADH absorbance; inhibition, % at 4.8 µM; AID 588335; 360,000 compounds, 1.2% hits; in the data active = inhibition above about 30%;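 also: 0% = DMSO wells and 100% = wells lacking the enzyme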
PrP UTR inh: suppresses PrP 5' UTR mRNA reporter expression; cell-based PrP 5' UTR mRNA reporter, plate reader; inhibition, % (test concentration not listed); 340,000 compounds, 0.35% hits; AID 488862; in the data active = inhibition above about 52%; also: 0 = median of the neutral control wells
FBA Mtb inh: inhibitors of M. tuberculosis fructose-bisphosphate aldolase; P9WQA3; 360,000 compounds, 2.3% hits; inhibition, % at 1 µM; purified M. tuberculosis FBA, fluorescence read-out; AID 588726;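 also: 0% = vehicle and 100% = reference inhibitor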
Target sequence (P9WQA3 whole entry, looked up): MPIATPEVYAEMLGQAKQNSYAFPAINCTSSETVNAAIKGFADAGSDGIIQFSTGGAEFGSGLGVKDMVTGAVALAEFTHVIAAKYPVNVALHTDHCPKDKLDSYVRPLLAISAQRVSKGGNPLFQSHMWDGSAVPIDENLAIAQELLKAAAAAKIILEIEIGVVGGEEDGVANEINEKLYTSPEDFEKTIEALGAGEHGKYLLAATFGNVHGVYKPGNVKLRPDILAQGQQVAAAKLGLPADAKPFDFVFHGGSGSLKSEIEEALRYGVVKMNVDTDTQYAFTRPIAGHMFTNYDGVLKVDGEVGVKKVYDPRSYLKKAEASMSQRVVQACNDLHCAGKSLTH
Y pestis TopoI: inhibitors of Yersinia pestis topoisomerase I; AID 504884; Y. pestis Topo-I cleavage product accumulation, plate reader; activity, % at 10 µM; 360,000 compounds, 0.064% hits; in the data active = activity above about 50%, passing the limit was not always enough
Mtb FBA confirm: Mtb FBA inhibition, confirmed; inhibition, % at 1 µM; shares compounds with FBA Mtb inh; purified M. tuberculosis FBA, fluorescence read-out; 5,600 compounds, 78% hits;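 also: 0% = vehicle wells and 100% = reference inhibitor wells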
GDH-TPI counter-2: inhibits GDH-TPI coupling enzymes, flagging Mtb FBA hits; 5,600 compounds, 81% hits; inhibition, % at 1 µM; GDH-TPI coupled enzyme counterscreen, fluorescence; shares compounds with FBA Mtb inh; in the data active = inhibition above about 10%
Active calls of the source: *. Hits are enriched below; roughly 3.8% of the tested compounds scored in any of these assays. Rule as the data show it, unless noted: active = inhibition above about 27%; inactive = the rest.

What do the screens show for `COc1ccc(C=NNC(=O)c2[nH]ncc2Br)c(OC)c1`?
Mtb hypoxia rep: 3

How did O=C(O)CN(c1ccccn1)S(=O)(=O)c1ccc(Cl)cc1 do in these assays?
PrPC surface inh: 4; GDH-TPI counter-1: 11; PrP UTR inh: -8; FBA Mtb inh: 35*; Y pestis TopoI: -10; Mtb FBA confirm: 39*; GDH-TPI counter-2: 36*

Results for Cc1ccsc1C=NNC(=O)C1CC(=O)N(c2ccccc2)C1 (stereo unspecified) ?
Mtb hypoxia rep: 1

How did O=C1C=C(c2ccc(-c3ccccc3)c(F)c2)CC(c2ccc3c(c2)OCO3)C1 (stereo unspecified) do in these assays?
Mtb hypoxia rep: 3

Results for CCN(CC)c1ccc(-c2n[nH]c(=S)n2-c2ccccc2)cc1 ?
PrPC surface inh: 17; Mtb hypoxia rep: 5; GDH-TPI counter-1: 8; PrP UTR inh: -26; FBA Mtb inh: 37*; Y pestis TopoI: 16; Mtb FBA confirm: 86*; GDH-TPI counter-2: 68*

What do the screens show for `Nc1cccc2cc(S(=O)(=O)O)ccc12`?
PrPC surface inh: -17; Mtb hypoxia rep: 23; GDH-TPI counter-1: 16; PrP UTR inh: -14; FBA Mtb inh: 39*; Y pestis TopoI: 5; Mtb FBA confirm: 5; GDH-TPI counter-2: 5

How did Nc1nnnn1N=Cc1ccccc1OCc1ccc(Cl)cc1 do in these assays?
Mtb hypoxia rep: 1

Results for Cc1cc2c([nH]c3ccccc32)c(C)n1 ?
PrPC surface inh: 1; Mtb hypoxia rep: -6; GDH-TPI counter-1: 0; PrP UTR inh: -13; FBA Mtb inh: 96*; Y pestis TopoI: -2; Mtb FBA confirm: 2; GDH-TPI counter-2: -7

Results for Cc1ccc(/C=N/NC(=O)c2c(C)nc3ccc(Br)cn23)cc1 ?
PrPC surface inh: 14; GDH-TPI counter-1: 12; PrP UTR inh: 45; FBA Mtb inh: -2; Y pestis TopoI: 1

How did CCN(C(=O)c1ccc2c(OC)n(CC)nc2c1)c1ccc(OC)cc1 do in these assays?
PrPC surface inh: -4; Mtb hypoxia rep: 20; GDH-TPI counter-1: 3; PrP UTR inh: -20; FBA Mtb inh: 31*; Y pestis TopoI: -10; Mtb FBA confirm: -3; GDH-TPI counter-2: -5

Results for CC(C)(c1ccc(O)cc1)c1ccc(O)c(C(=O)O)c1 ?
PrPC surface inh: 8; GDH-TPI counter-1: 0; FBA Mtb inh: 61*; Y pestis TopoI: 6; Mtb FBA confirm: 60*; GDH-TPI counter-2: 52*

How did c1cncc(CNc2cccc(-c3nc4ccccc4[nH]3)c2)c1 do in these assays?
PrPC surface inh: 0; Mtb hypoxia rep: 13; GDH-TPI counter-1: 8; PrP UTR inh: -72; FBA Mtb inh: 48*; Y pestis TopoI: -10; Mtb FBA confirm: 0; GDH-TPI counter-2: -3

How did COc1ccc(-c2cc3nc4ccccc4n3c(N)c2C#N)cc1 do in these assays?
PrPC surface inh: -5; Mtb hypoxia rep: 5; GDH-TPI counter-1: 30; PrP UTR inh: -120; FBA Mtb inh: 41*; Y pestis TopoI: 2; Mtb FBA confirm: active; GDH-TPI counter-2: active

Results for CC(/C=C/c1ccccc1)=N/O ?
PrPC surface inh: -5; GDH-TPI counter-1: 6; PrP UTR inh: -14; FBA Mtb inh: 1; Y pestis TopoI: 5

Results for O=c1c2c3c(sc2[nH]c(=S)n1Cc1ccco1)CCC3 ?
PrPC surface inh: 8; Mtb hypoxia rep: 4; GDH-TPI counter-1: 22; PrP UTR inh: -19; FBA Mtb inh: -1; Y pestis TopoI: -4

Results for CC(=O)OC1c2c(ccc3ccc(=O)oc23)OC(C)(C)C1OC(=O)CC(C)C (stereo unspecified) ?
PrPC surface inh: -5; Mtb hypoxia rep: -7; GDH-TPI counter-1: 11; PrP UTR inh: -6; FBA Mtb inh: 16; Y pestis TopoI: 17

What do the screens show for `COC(=O)C1=C(c2ccc(-c3ccccc3)c(F)c2)CC2CCC1N2C(=O)NCC1CC1` (stereo unspecified)?
Mtb hypoxia rep: -11

How did CC(Oc1ccc2ccc(=O)oc2c1)C(=O)NCCN1CCOCC1 (stereo unspecified) do in these assays?
PrPC surface inh: -8; Mtb hypoxia rep: 8; GDH-TPI counter-1: 21; PrP UTR inh: -3; FBA Mtb inh: 28*; Y pestis TopoI: 2; Mtb FBA confirm: 151*; GDH-TPI counter-2: 110*

How did CC1OC(OC2C(CO)OC(Oc3c(-c4ccc(O)cc4)oc4cc(O)cc(O)c4c3=O)C(O)C2O)C(O)C(O)C1O (stereo unspecified) do in these assays?
Mtb hypoxia rep: -1

Results for COc1ccc(CCNC(=O)c2ccc3c(c2)N(Cc2ccc(F)cc2)CCS3)cc1OC ?
PrPC surface inh: 14; GDH-TPI counter-1: 4; PrP UTR inh: -18; FBA Mtb inh: 72*; Y pestis TopoI: 39; Mtb FBA confirm: 55*; GDH-TPI counter-2: 33*

Results for Cc1cc(=O)oc2c(C)c(OCC(=O)N3CC[C@@]4(O)CCCC[C@H]4C3)ccc12 ?
PrPC surface inh: 0; GDH-TPI counter-1: 11; PrP UTR inh: -7; FBA Mtb inh: 15; Y pestis TopoI: 0

Results for Cc1cccc(NC(=O)C(C)SCc2nc3sc4c(c3c(=O)[nH]2)CCCC4)n1 (stereo unspecified) ?
PrPC surface inh: 1; Mtb hypoxia rep: 1; GDH-TPI counter-1: 6; PrP UTR inh: -27; FBA Mtb inh: 31*; Y pestis TopoI: 5; Mtb FBA confirm: 153*; GDH-TPI counter-2: 93*

How did CCCCN(CC)CCNC(=O)c1cc2c(=O)[nH]c3ccccc3c2s1 do in these assays?
PrPC surface inh: -1; Mtb hypoxia rep: 3; GDH-TPI counter-1: 21; PrP UTR inh: 8; FBA Mtb inh: 39*; Y pestis TopoI: 1; Mtb FBA confirm: active; GDH-TPI counter-2: active

Results for COc1ccc(-c2ccc(-c3noc(C4CCCCC4)n3)c(OC)n2)cc1 ?
PrPC surface inh: 0; Mtb hypoxia rep: 1; GDH-TPI counter-1: 7; PrP UTR inh: -30; FBA Mtb inh: 28*; Y pestis TopoI: 40; Mtb FBA confirm: active; GDH-TPI counter-2: active

Results for CC(C)Oc1ccccc1C=NNc1ccccc1[N+](=O)[O-] ?
Mtb hypoxia rep: 6

How did CCC(C)Sc1ccc(C2C3C(=O)N(CC)C(=O)C3[C@]3(C(=O)OC)CCCCN23)cc1OC (stereo partly specified) do in these assays?
Mtb hypoxia rep: 4

Results for CCCN(CC(=O)Nc1cc(Cl)ccc1Cl)C(=O)/C=C/c1cc(OC)ccc1OC ?
PrPC surface inh: -5; Mtb hypoxia rep: -1; GDH-TPI counter-1: 5; PrP UTR inh: -22; FBA Mtb inh: 39*; Y pestis TopoI: 38; Mtb FBA confirm: active; GDH-TPI counter-2: active
